# The supplement of paper PMC10849652
# About 8,800 targets were measured; listed, in parts, are those with a hit and a random draw of the rest. About 0.5% of all pairs of compound and target were hits. A number with no mark means an inactive call.
# Legend:
# Assay in all cases: log2 fold change, soluble protein after heating vs DMSO (PISA); higher = thermal stabilisation; K562 lysate, 10 uM; active = over 0.2 and 3.5 SD of the protein, either way, in both replicates (recomputed)
# [1] = compound: C1=CC=C(C=C1)[C@H](COC2=CC3=C(C=C2)NC(=O)N3)NC(=O)C4=CC=CN(C4=O)CC5=CC(=C(C=C5)F)F
# Method in brief: (§1)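 K562 pellets were dounce-homogenised in PBS pH 7.4 containing 1 mM MgCl2, and the crude extract, at 1 mg/mL protein, was exposed to 10 μM compound for 30 min. Aliquots were heated for 3 min across 48°C-58°C, pooled, brought to 0.5% NP-40 at 4°C and spun at 21,000xg for 90 min, with the supernatant taken as soluble protein. TMTpro 16plex LC-MS/MS with equalised channel sums quantified that protein. Values are log-two fold changes in thermal stability relative to solvent controls, taken from duplicates.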
# [2] = compound: CC1=C(SC2=C1C(=N[C@H](C3=NN=C(N32)C)CC(=O)N)C4=CC=C(C=C4)Cl)C
# Method in brief: as §1
# [3] = compound: CC1=C2C(=CC=C1)N=C(N(C2=O)C3=CC=CC=C3C)CN4C=NC5=C(N=CN=C54)N
# Method in brief: as §1
# [4] = compound: Cc1sc2c(c1C)C(c1ccc(Cl)cc1)=N[C@@H](CC(=O)OC(C)(C)C)c1nnc(C)n1-2
# Method in brief: as §1
# [5] = compound: c1ccc([C@@H]2C[C@H]2NC2CCNCC2)cc1
# Method in brief: as §1
# Sequence of UniProt Q9H2H8 (Q9H2H8 whole entry, looked up): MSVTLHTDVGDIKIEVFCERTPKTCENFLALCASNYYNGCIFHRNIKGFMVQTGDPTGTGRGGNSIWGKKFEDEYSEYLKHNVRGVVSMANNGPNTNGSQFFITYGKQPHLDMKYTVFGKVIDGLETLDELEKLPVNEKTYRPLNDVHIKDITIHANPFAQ
# Sequence of UniProt Q99541 (Q99541 whole entry, looked up): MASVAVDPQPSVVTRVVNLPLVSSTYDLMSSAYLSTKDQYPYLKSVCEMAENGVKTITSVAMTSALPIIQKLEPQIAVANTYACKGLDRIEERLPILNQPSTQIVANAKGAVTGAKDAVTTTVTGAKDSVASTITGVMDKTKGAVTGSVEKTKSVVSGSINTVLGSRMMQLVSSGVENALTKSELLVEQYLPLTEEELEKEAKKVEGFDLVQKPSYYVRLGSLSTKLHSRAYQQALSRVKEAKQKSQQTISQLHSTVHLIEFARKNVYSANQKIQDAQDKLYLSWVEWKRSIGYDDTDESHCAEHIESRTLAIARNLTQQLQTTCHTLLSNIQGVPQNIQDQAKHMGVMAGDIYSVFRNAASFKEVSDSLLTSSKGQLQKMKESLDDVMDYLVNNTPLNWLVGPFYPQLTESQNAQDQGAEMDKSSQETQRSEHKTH
# Sequence of UniProt P28065 (P28065 whole entry, looked up): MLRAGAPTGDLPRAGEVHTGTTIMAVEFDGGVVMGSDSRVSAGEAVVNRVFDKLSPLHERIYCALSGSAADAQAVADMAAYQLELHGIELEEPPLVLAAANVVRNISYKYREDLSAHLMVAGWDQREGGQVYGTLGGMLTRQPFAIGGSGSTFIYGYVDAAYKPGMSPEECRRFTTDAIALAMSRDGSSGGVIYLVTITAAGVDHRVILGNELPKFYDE
# Sequence of UniProt P29350 (P29350 whole entry, looked up): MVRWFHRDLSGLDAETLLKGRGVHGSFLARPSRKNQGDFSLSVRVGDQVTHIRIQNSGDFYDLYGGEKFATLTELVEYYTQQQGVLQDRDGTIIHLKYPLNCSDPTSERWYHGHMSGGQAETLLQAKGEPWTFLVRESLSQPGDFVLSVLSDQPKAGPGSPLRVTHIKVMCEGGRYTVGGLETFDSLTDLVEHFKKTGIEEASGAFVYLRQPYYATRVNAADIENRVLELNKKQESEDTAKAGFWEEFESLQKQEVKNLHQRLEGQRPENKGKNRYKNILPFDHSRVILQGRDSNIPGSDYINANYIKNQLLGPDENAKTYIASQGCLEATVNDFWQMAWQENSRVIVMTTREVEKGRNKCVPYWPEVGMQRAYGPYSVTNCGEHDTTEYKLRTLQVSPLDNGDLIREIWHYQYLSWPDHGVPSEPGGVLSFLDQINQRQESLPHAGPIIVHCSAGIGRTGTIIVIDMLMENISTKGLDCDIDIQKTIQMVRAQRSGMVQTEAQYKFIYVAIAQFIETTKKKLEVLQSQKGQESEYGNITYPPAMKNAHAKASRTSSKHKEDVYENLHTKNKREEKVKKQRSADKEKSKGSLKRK
# Sequence of UniProt Q14289 (Q14289 whole entry, looked up): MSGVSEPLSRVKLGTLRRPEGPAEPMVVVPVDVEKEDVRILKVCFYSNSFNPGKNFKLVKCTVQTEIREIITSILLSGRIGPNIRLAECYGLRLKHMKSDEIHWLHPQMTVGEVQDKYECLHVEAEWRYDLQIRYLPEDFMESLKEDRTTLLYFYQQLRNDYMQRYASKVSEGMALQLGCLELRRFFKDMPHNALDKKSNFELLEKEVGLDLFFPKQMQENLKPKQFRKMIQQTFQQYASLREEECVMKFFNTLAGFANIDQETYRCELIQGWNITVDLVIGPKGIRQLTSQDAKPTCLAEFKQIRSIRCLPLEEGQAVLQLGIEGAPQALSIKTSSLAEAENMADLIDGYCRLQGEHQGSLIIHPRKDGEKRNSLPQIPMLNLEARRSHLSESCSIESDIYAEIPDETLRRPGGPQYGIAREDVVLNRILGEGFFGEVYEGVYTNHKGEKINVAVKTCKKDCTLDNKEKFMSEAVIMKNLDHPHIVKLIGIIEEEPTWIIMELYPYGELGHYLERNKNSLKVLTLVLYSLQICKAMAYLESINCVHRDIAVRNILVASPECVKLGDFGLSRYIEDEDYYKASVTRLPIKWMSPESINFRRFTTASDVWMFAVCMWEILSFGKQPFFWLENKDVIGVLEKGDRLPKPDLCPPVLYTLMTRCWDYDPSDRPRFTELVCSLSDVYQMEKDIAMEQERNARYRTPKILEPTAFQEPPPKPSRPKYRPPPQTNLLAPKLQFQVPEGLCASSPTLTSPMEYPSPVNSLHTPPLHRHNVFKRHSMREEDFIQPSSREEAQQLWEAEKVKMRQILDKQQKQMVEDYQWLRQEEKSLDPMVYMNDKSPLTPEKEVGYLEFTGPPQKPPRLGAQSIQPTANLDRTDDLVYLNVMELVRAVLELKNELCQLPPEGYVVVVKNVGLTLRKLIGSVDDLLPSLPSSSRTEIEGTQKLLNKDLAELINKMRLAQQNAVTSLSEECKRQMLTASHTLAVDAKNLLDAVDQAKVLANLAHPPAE
# Sequence of UniProt Q9ULR3 (Q9ULR3 whole entry, looked up): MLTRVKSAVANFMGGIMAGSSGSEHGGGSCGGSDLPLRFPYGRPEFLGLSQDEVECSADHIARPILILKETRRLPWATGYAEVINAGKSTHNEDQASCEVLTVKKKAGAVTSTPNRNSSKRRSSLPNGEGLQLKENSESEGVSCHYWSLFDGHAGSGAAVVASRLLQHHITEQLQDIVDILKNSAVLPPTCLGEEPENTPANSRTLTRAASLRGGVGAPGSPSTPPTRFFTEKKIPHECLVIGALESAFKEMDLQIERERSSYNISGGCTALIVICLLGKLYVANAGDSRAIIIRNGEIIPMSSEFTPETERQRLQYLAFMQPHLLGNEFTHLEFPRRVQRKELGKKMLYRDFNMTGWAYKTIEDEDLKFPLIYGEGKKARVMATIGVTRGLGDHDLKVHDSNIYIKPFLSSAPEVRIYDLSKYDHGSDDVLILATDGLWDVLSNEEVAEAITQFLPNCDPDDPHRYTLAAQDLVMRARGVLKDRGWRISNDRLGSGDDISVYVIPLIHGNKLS
# Sequence of UniProt Q6EEV4 (Q6EEV4 whole entry, looked up): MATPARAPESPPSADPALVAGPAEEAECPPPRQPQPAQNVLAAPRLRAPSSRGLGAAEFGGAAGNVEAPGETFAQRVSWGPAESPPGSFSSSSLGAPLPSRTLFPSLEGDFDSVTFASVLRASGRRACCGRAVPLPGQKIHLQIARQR
# Sequence of UniProt Q13442 (Q13442 whole entry, looked up): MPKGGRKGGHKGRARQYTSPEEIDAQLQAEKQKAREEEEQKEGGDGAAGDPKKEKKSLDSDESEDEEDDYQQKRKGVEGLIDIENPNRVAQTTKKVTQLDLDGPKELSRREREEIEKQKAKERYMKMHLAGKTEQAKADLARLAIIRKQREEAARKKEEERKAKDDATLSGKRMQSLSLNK
# Sequence of UniProt Q15269 (Q15269 whole entry, looked up): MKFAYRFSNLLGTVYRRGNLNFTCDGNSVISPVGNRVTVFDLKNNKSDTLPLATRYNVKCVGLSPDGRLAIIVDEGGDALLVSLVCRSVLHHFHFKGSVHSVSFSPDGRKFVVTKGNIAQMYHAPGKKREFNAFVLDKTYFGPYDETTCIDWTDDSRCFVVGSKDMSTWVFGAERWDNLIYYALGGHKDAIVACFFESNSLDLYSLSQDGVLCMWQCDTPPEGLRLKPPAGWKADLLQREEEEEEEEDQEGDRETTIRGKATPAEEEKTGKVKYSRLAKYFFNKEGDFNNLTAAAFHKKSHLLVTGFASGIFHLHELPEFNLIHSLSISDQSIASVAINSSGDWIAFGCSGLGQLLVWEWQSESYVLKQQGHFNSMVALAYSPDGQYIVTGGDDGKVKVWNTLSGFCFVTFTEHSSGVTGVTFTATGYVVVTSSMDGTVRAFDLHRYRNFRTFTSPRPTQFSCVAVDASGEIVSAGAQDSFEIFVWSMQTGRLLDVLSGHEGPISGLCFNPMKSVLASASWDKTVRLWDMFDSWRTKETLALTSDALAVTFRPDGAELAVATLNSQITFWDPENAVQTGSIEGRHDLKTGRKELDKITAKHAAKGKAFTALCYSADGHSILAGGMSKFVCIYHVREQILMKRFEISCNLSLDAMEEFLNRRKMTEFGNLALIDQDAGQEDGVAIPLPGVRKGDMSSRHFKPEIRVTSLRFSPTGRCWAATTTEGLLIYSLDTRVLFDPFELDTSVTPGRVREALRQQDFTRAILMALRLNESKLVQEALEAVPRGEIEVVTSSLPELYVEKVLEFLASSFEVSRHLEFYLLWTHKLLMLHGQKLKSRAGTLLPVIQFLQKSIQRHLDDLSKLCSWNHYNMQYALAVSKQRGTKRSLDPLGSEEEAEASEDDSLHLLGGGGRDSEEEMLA
# Sequence of UniProt P49643 (P49643 whole entry, looked up): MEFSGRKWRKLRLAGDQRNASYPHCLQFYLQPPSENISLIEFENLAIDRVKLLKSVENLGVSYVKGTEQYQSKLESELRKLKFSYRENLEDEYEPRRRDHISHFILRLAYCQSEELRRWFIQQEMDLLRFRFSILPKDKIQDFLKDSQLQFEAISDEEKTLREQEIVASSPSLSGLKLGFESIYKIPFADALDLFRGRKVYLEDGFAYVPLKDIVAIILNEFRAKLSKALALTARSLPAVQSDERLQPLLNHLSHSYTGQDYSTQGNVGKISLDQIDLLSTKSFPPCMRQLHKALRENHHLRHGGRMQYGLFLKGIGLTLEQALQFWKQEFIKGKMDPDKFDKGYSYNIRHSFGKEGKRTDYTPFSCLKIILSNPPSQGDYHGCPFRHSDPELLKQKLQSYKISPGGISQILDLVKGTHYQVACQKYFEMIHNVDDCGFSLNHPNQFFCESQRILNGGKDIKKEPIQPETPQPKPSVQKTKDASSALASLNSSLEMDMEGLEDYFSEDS
# Sequence of UniProt P06454 (P06454 whole entry, looked up): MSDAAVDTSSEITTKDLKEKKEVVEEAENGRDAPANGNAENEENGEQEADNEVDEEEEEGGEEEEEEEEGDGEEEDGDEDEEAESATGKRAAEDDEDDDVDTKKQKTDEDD
# Sequence of UniProt Q15004 (Q15004 whole entry, looked up): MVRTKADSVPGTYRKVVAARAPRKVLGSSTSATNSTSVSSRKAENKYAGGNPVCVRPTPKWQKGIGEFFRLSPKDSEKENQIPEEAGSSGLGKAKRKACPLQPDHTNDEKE
Target,log2 fold change [1],log2 fold change [2],log2 fold change [3],log2 fold change [4],log2 fold change [5]
PPP2CA (UniProt P67775),-0.108,0.037,0.037,0.092,-0.092
PTP4A1 (UniProt Q93096),0.047,0.006,0.012,-0.01,0.041
PLEKHF1 (UniProt Q96S99),-0.019,0.034,0.029,0.01,0.014
PTMA (UniProt P06454),0.015,0.018,0.01,-0.004,0.241
PIK3CB (UniProt P42338),-0.066,-0.054,0.518 (active),-0.049,-0.033
PPP1R14C (UniProt Q8TAE6),-0.019,0.024,0.051,-0.078,-0.147
PTPN6 isoform 4 (UniProt P29350),0.12,0.029,0.063,0.047,0.133
PELO (UniProt Q9BRX2),-0.014,0.05,0.034,0.087,0.27
PPIL3 (UniProt Q9H2H8),0.067,-0.012,0.035,0.028,-0.237 (active)
PPIL2 (UniProt Q13356),0.036,0.005,0.029,0.082,0.011
PRKD2 isoform 3 (UniProt Q9BZL6),0.001,-0.031,0.121,0.02,0.104
PRKCSH (UniProt P14314),0,-0.002,-0.017,0.041,0.021
PSMB9 (UniProt P28065),0.074,0.159,0.111,-0.095,-0.013
PFDN2 (UniProt Q9UHV9),0.044,-0.055,-0.016,-0.008,0.063
PICALM (UniProt Q13492),-0.014,0.027,0.016,0.005,0.007
PTK2B (UniProt Q14289),-0.056,-0.012,-0.036,-0.009,-0.034
PDIA4 (UniProt P13667),-0.004,-0.006,-0.009,0.002,0.037
PFN1 (UniProt P07737),-0.004,0.009,0,-0.004,-0.007
PDE2A (UniProt O00408),0.012,0.067,0.163,0.039,0
PHKB isoform 3 (UniProt Q93100),0.015,0.011,0.042,-0.012,-0.066
PDE4DIP isoform 4 (UniProt Q5VU43),-0.102,0.154,0.018,-0.016,-0.015
PPP2R5C isoform 4 (UniProt Q13362),-0.057,0.003,0.021,-0.103,0.021
PRC1 (UniProt O43663),0.089,0.037,0.026,0.03,0.043
POLR2M (UniProt Q6EEV4),0.01,0.042,-0.084,0.132,0.012
PTPN23 (UniProt Q9H3S7),-0.033,0.011,0.007,0.024,0
PSTPIP2 (UniProt Q9H939),0,-0.01,0.046,0,0.027

Target,log2 fold change [1],log2 fold change [2],log2 fold change [3],log2 fold change [4],log2 fold change [5]
PRKAR2B (UniProt P31323),-0.028,0.018,0.011,-0.002,0.068
POLR2F (UniProt P61218),0.013,-0.105,-0.163,0.381,0.359
PCLAF (UniProt Q15004),0.053,0.016,-0.037,-0.059,-0.039
PI4K2B (UniProt Q8TCG2),-0.033,0.048,0.074,0.068,0.077
PLA2G4B isoform 6 (UniProt P0C869),-0.003,0.024,-0.052,0.099,-0.019
PHKA1 (UniProt P46020),0.033,0.02,0,-0.008,0.001
PYCR2 (UniProt Q96C36),0.007,0.036,0.013,0.004,-0.054
PREP (UniProt P48147),0.006,0.02,0.013,-0.02,0.03
PMS2 (UniProt P54278),-0.021,0.005,0.024,-0.031,0.039
POMP (UniProt Q9Y244),0.077,-0.053,0.045,-0.036,0.061
PCF11 (UniProt O94913),-0.135,0.018,0.022,0.008,0.079
PRIM2 (UniProt P49643),0.004,0.026,0.016,0.009,0.028
PRIM1 (UniProt P49642),0.009,-0.051,-0.018,-0.006,0.047
PPP2R5C isoform 2 (UniProt Q13362),-0.016,0.224,0.004,-0.136,0.026
PFKFB4 (UniProt Q16877),-0.066,0.023,0.059,-0.053,-0.007
PTGR2 (UniProt Q8N8N7),0.009,0.039,-0.003,-0.048,-0.004
PDCD6IP isoform 2 (UniProt Q8WUM4),-0.019,-0.004,0.018,0.02,0.056
PDAP1 (UniProt Q13442),0.004,0.042,0.008,0.084,-0.112
PPM1H (UniProt Q9ULR3),0.011,-0.023,-0.008,0.062,0.05
PRAME (UniProt P78395),-0.009,0.014,0.014,-0.008,0.026
PTGES2 (UniProt Q9H7Z7),0.166,-0.119,-0.101,-0.006,0.014
PWP2 (UniProt Q15269),-0.004,-0.042,-0.013,-0.048,0.061
PKP3 isoform 2 (UniProt Q9Y446),-0.049,0.014,0.002,0.062,-0.004
PLIN2 (UniProt Q99541),-0.138,0.015,0.021,-0.018,0.014
PWP1 (UniProt Q13610),0.041,-0.041,-0.052,-0.004,0.088
PTPN1 (UniProt P18031),-0.006,0.008,0.01,-0.026,0.005
